This note sets out measurements from the OligoGym collection.
Note: reference of the scale not given here.

The target of one assay is LASP1. Description: pooled miR-30 sensor sort-seq; sequence = guide strand. The settings on record: shRNA.
ATGTTCAGTGTCATCTTGCAGG gave a sensor-assay potency score (higher = more potent) of -1.2.

Sequence TTCATGTTCAGTGTCATCTTGC came in with a sensor-assay potency score (higher = more potent) of 0.197.

In the case of TATATTACTGATCTGGTCCTGG, the sensor-assay potency score (higher = more potent) turned out to be 0.21.

Sequence TTATATTACTGATCTGGTCCTG displayed a sensor-assay potency score (higher = more potent) of 0.57.

Regarding TTTATGCCAGAACTTATCCAGA, the sensor-assay potency score (higher = more potent) was -1.03.

The sequence TTGCAGTAGGGCTTCTTCTCGT registered a sensor-assay potency score (higher = more potent) of -0.401.

The sequence TTCAGTGTCATCTTGCAGGTCT yielded a sensor-assay potency score (higher = more potent) of 0.744.

Sequence TTTTATATTACTGATCTGGTCC displayed a sensor-assay potency score (higher = more potent) of -0.194.

Turning to TACGCTGAAACCTTTGCCCTTG, the sensor-assay potency score (higher = more potent) was 0.0341.

In the case of TATTTTATATTACTGATCTGGT, the sensor-assay potency score (higher = more potent) was -0.425.

TACACGATCTTGCCGCACCGGG yielded a sensor-assay potency score (higher = more potent) of -1.34.

The sequence TTGTAGCGCACCTGACTCTGGA came in with a sensor-assay potency score (higher = more potent) of -0.666.

Another assay deals with LASS1. The assay is described as above. The settings on record: shRNA.
Consider TCGTAGAAGACAGATGGTGGGT, for which the sensor-assay potency score (higher = more potent) is -0.363.

Turning to TATAGCGTAGCGTAGATGGAGT, the sensor-assay potency score (higher = more potent) is -0.396.

In turn, TGTCCATGTATAGCGTAGCGTA registered a sensor-assay potency score (higher = more potent) of -1.61.

Turning to TAGTCGGTGCCAAACAGCAGGT, the sensor-assay potency score (higher = more potent) was -1.18.

As for TTGAAGTAAATGTTGAGCTTGG, the sensor-assay potency score (higher = more potent) is 0.853.

Turning to TAGAAGAGAAACTTCCAAGCGC, the sensor-assay potency score (higher = more potent) is 0.296.

On to TTGAAGAAGAAGTAGAAGGGGA, for which the sensor-assay potency score (higher = more potent) is 0.612.

With TGGAGCAGCATGACCACCGAGT, the sensor-assay potency score (higher = more potent) is -1.27.

Consider TAGAGGCGGAACCAGAACCAGC, for which the sensor-assay potency score (higher = more potent) is -1.74.

As for AAACTTCCAAGCGCTCTCGGGC, the sensor-assay potency score (higher = more potent) is -0.904.

In the case of TAGGCACTGTAGCTCCAGCTGC, the sensor-assay potency score (higher = more potent) is -1.01.

TAGCGTAGCGTAGATGGAGTGG had a sensor-assay potency score (higher = more potent) of -0.207.

For the next assay, the target named is LCE2C. The description is as above. The settings on record: shRNA.
Consider CACAGCAAGAAGAGACTGCAGG, for which the sensor-assay potency score (higher = more potent) was -2.53.

AGCAAGAAGAGACTGCAGGGAA: the sensor-assay potency score (higher = more potent) was -0.624.

In the case of CTGCAGGGAAACATGGAGCTGG, the sensor-assay potency score (higher = more potent) was -1.34.

With TCAGGGAGCAGCCACCAGCCCC, the sensor-assay potency score (higher = more potent) was -1.78.

The sequence AGACTGCAGGGAAACATGGAGC yielded a sensor-assay potency score (higher = more potent) of -2.06.

Sequence ACACTTGGGAGGACACTTGGGA gave a sensor-assay potency score (higher = more potent) of 0.0104.

On to TTCACTCTCACAGCAGTCGGGG, for which the sensor-assay potency score (higher = more potent) was -0.831.

On to TGGTGGCTCAGGGAGCAGCCAC, for which the sensor-assay potency score (higher = more potent) was -2.45.

As to TCACTCTCACAGCAGTCGGGGC, the sensor-assay potency score (higher = more potent) is -1.13.

A further assay concerns the target LCN1. Described as above. As to conditions: shRNA.
In turn, ATGCTCTCCGTGCTGAGTCCGC came in with a sensor-assay potency score (higher = more potent) of -1.5.

TCTCCGTGCTGAGTCCGCGGGC showed a sensor-assay potency score (higher = more potent) of -0.925.

On to TGGTCCTTCACGTGCGACCTGA, for which the sensor-assay potency score (higher = more potent) is -1.44.

With TTGTTCTTGGGGTCTCTGCCCA, the sensor-assay potency score (higher = more potent) was -0.515.

For the sequence TGTTCTTGGGGTCTCTGCCCAC, the sensor-assay potency score (higher = more potent) was -1.02.
